These entries were drawn from the full list.
aSyn 5UTR act: Activators working through SNCA 5'UTR binding (MLPCN); 7.1% of 300,000 active; activity score, % (tested at 7.5 µM), hits read low; AID 1814; alpha-synuclein 5'UTR reporter, activators screen; in the data active = activity score below about -60%
* = called active by the depositor.

SMILES	aSyn 5UTR act
Cc1ccc(NC(=O)c2ccc(OC(=O)COc3cccc(Cl)c3)cc2)cc1	-130*
CC(=O)[C@@]1(O)C(C)CC2C3C=C(C)C4=Cc5c(cnn5-c5ccccc5)C[C@]4(C)C3C(O)C[C@@]21C (stereo partly specified)	81
O=[N+]([O-])c1cc(S(=O)(=O)NCCN2CCOCC2)ccc1Sc1nnnn1-c1ccccc1	-96*
COc1ccc(-n2c(C)cc(/C=C3\SC(=S)NC3=O)c2C)cc1	-152*
COc1ccc(NC(=O)c2cc(-c3ccccc3Cl)on2)cc1	-125*
N#Cc1c(N2CCCC2)nsc1-c1ccccc1	-180*
Cc1cc(-c2ccc(C(C)C)c(S(=O)(=O)N3CCN(c4ccccc4)CC3)c2)on1	56
O/C(=C\c1nc2ccccc2[nH]1)c1cccs1	-200*
CC(=O)c1cccc(N=Nc2c(C)[nH]c3ccccc23)c1	-150*
O=C(Nc1ccc(F)cc1)c1ccc(NC(=O)C2CCCO2)cc1 (stereo unspecified)	-128*
O=C(CSc1ccc(F)cc1)Nc1ccc(N2CCOCC2)cc1	-74*
O=C(NCCc1ccccc1)c1cnc2ccccc2n1	-99*
CCC1CCc2c(sc(NC(=O)c3ccoc3C)c2C(N)=O)C1 (stereo unspecified)	-89*
COc1ccc(-n2nnnc2SCc2nc3ccccc3s2)cc1	-161*
c1ccc(-n2ncc3c(NCc4ccco4)ncnc32)cc1	-252*
Cc1nc2cc(-c3ccc(Br)cc3)[nH]n2c(=O)c1Cl	-74*
CC(C)(C)c1ccc(NC(=O)COC(=O)C2(C)CC2(Cl)Cl)cc1 (stereo unspecified)	-138*
O=C(Nc1ccc(NC(=O)c2cccs2)c(Cl)c1)c1ccco1	-123*
CC(=O)Nc1ccc(NC(=O)COc2ccc(Cl)cc2Cl)cc1	-117*
Cc1nc2ccc(NC(=O)Cc3c(F)cccc3Cl)cc2s1	-126*
CS(=O)(=O)Oc1ccc2c(c1)O/C(=C\C=C\c1ccccc1)C2=O	-81*
Oc1ccccc1CNc1cnc2ccccc2c1	-260*
Cc1ccc(Nc2cc(C)c3ccc(O)cc3n2)cc1C	-94*
Cc1ccc(NC(=O)Nc2cccc(C)n2)cc1	-76*
CC1CCCN(c2ccc(C(=O)NCC3CCCO3)cn2)C1 (stereo unspecified)	-88*
SMILES	aSyn 5UTR act
CCc1ccc2oc(C(=O)Nc3nonc3CC)c(C)c2c1	-135*
CC(C)(C)C(=O)NC(=S)Nc1cccc(C(=O)O)c1	-161*
Cn1nc(-c2ccc(Cl)cc2)nc2c(=O)n(C)c(=O)nc1-2	110
NS(=O)(=O)c1ccc(CNc2ccc3ccccc3n2)cc1	-120*
Cc1nc(NC(=O)c2cc3ccccc3o2)ccc1Br	-160*
C/C(=N\OC(=O)Nc1ccccc1)c1ccc(C)cc1	-113*
COc1cccc(Cn2c(N)c(C#N)c3nc4ccccc4nc32)c1OC	53
CC(C)(C)c1ccc(NC(=O)c2c(F)cccc2Cl)cc1	-101*
O=C(N/N=C/c1cc(Br)cc(Cl)c1O)c1ccc2c(c1)OCO2	50
O=c1/c(=C\c2cccnc2)sc2nc3ccccc3n12	-107*
C(=N\Nc1nc2ccccc2[nH]1)/c1ccc2ncccc2c1	95
Oc1cccc2ccc(/C=C/c3c(F)cccc3Cl)nc12	-114*
N#Cc1cn(-c2ccccc2)nc1-c1cc2ccccc2oc1=O	-63*
COc1ccc(CCNCC(O)Cn2c3ccccc3c3ccccc32)cc1OC (stereo unspecified)	120
CCCc1cc2c(=O)c(-c3ccc4c(c3)OCCO4)coc2cc1OC(=O)c1ccco1	-287*
COCc1cc(C)nc2sc(C(=O)NN)c(-n3cccc3)c12	71
COc1cccc(OCc2cc(C(=O)N3CCNC(=O)C3Cc3ccccc3)no2)c1 (stereo unspecified)	-74*
O=C(Nc1ccc2oc(-c3ccccc3F)nc2c1)c1ccccc1F	-188*
Cc1ccc2nc(-c3ccc(NC(=O)CSc4nc(N)cc(=O)[nH]4)cc3)sc2c1	-177*
NS(=O)(=O)c1ccc(N/C=C\C(=O)c2cccc3ccccc23)cc1	-65*
Fc1ccc2c(c1)/C(=N/Nc1ccccn1)CCS2	-72*
Cc1csc(=N)n1-c1ccc(Cl)cc1	-144*
c1ccc2sc(-c3ccncc3)nc2c1	-111*
O=C(O)c1ccc(N/N=C/C(Br)=C/c2ccccc2)cc1	-242*
CC(C)C(=O)Nc1nc(-c2ccc3c(c2)CCN3C(=O)C2CC2)cs1	-101*
SMILES	aSyn 5UTR act
O=C(CCCC(=O)N1CCN(c2ccccc2F)CC1)c1ccccc1	-76*
COC(=O)c1ccc(S(=O)(=O)N2CCc3ccccc32)cc1	-96*
CCC(C)/C(C)=N/NC(=O)c1ccc(CSc2nc3ccccc3s2)cc1 (stereo unspecified)	-156*
CCc1ccc2c(c1)C(c1ccc([N+](=O)[O-])cc1)=NNC(c1ccc(F)cc1)=N2	-79*
c1ccc2c(CCNc3ncnc4nc[nH]c34)cccc2c1	-92*
COc1cc(/C=N/NC(=O)c2cccc(C)c2)ccc1OCC(=O)Nc1ccccc1	-128*
CCC(=O)Nc1ccc(NC(=O)c2ccco2)c(OC)c1	-142*
Cc1ccc(CC(=O)Nc2nc3ccccc3s2)cc1	-96*
CCOc1ccc(NC(=O)c2cc3ccccc3cc2O)cc1	-201*
CC(C)(C)c1cc(NC(=O)c2cccnc2)no1	-102*
CC(=O)c1ccc(N/N=C2/CCCNC2=O)cc1	-74*
c1cncc(-c2nc(-c3ccc4c(c3)OCO4)cs2)c1	-117*
CCS(=O)(=O)N1Cc2ccccc2CC1C(=O)Nc1ccc(F)c(F)c1 (stereo unspecified)	-88*
N#Cc1cnn2c1nc(N1CCCCC1)c1ccccc12	64
CCCCCCCCCn1ccc(=N)cc1	82
O=C(c1cc(-c2ccc(Cl)c(Cl)c2)on1)N1CCCCCC1	-198*
O=C(CCl)Nc1ccc2c(c1)OCO2	-90*
Cc1cccc(C(=O)O/N=C(\N)c2ccc(Cl)cc2)c1	-108*
CC1CCCC(C)N1C(=O)c1cc(-c2cccs2)on1 (stereo unspecified)	-137*
c1ccc(CSc2nnc(-c3cccnc3)o2)cc1	-123*
CCOC(=O)c1cc2nc(Nc3ccc(OC)cc3)sc2s1	-83*
Cc1ccc(CNC(=O)Nc2ccccc2)cc1	-187*
COc1ccc(-c2nc3ccccc3o2)cc1OC	-82*
Cc1ccc(NC(=O)Nc2ccc(Cl)cc2)c(Br)c1	-155*
COc1ccc(NC(=O)N2CCCC(c3nc(-c4ccc(OC)cc4)no3)C2)cc1 (stereo unspecified)	-94*
SMILES	aSyn 5UTR act
CCOc1ccc(/C=C/C(=O)C(C(N)=O)=C2SCCS2)cc1	-162*
Oc1oc(-c2ccc(Br)cc2)nc1/C=N/c1ccccn1	-81*
Cc1cccc(OCC(=O)O/N=C(\N)c2ccccn2)c1C	-172*
CCCCN(CCCC)C(=S)N/N=C/c1c(C)[nH]n(-c2ccccc2)c1=O	93
COc1ccc(C2=Nn3c(nnc3-c3ccccn3)SC2)cc1OC	56
CCC(=O)c1ccc(SC(=O)N(C)C)cc1O	-68*
COc1ccccc1-c1cc(C(=O)Nc2cc(C)on2)no1	-146*
O=C(N/N=C/C(Cl)=C/c1ccccc1)c1cnccn1	-102*
Cc1ccc(C)c(Nc2c([N+](=O)[O-])cc(C(=O)N3CC(=O)Nc4ccccc43)cc2[N+](=O)[O-])c1	78
COc1ccc(C(=O)Nc2nnc(SCC(=O)Nc3ccc(NC(C)=O)cc3)s2)c(OC)c1	-63*
O=C(CNc1ccccc1)Nc1ccc(F)cc1	-118*
COc1ccc(NC(=O)c2cccc3ccccc23)cc1	-96*
O=C(NC(=S)Nc1ccccc1)c1cccs1	-147*
O=C1/C(=C/c2cccnc2)CCc2c1[nH]c1ccccc21	-126*
COc1ccccc1/C=C/C=N/NC(=O)c1ccco1	-112*

Compound activity (PubChem)
